Here are results for 18 compounds from PubChem BioAssay (NCI).

About 83,000 compounds went through this panel and 20% of them were active in at least one assay; those are over-represented in the sample as a whole.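 In brief: 96-well plates, 48 h treatment, single concentration, percent growth endpoint.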 Values without a mark were called inactive. Active and inactive are the calls of the source. Rule for the calls: active = growth percent below 10; inactive = the rest.

Common to all, as to test: NCI-60 one-dose screen, 48 h (100 = growth as untreated, 0 = no growth, -100 = all killed)
Common to all, as to conditions: 10 µM

Assay [1] concerns BT-549 breast.
The test system of assay [2] is MDA-MB-435 melanoma.
In assay [3] the test system is SW-620 colon.
The subject of assay [4] is MCF7 breast.
The subject of assay [5] is HCT-116 colon.
The test system of assay [6] is HCC-2998 colon.
Assay [7] relates to KM12 colon.

On to `NC(=O)SCC(=O)Nc1ccc(S(N)(=O)=O)cc1`, for which the growth in assay [1] was 111%; in assay [2], 106%; in assay [3], 99.2%; in assay [4], 104%; in assay [5], 109%; in assay [6], 102%. The growth in assay [7] is 101%.
With `CCCC(F)C(=O)O` (stereo not given), the growth in assay [1] is 111%; in assay [2], 95.8%; in assay [3] it was 105%; in assay [4], 97.8%; in assay [5] it was 102%; in assay [6], 111%. Moreover, in assay [7], the growth is 106%.
`O=C(Nc1cccc(-n2cc(-c3ccncc3)c(-c3ccc(O)c(Cl)c3)n2)c1)c1ccc(Cl)c(Cl)c1`: the growth is 68.5% in assay [1]; 47.2% in assay [2]; 28.2% in assay [3]; 35.5% in assay [4]; 44.4% in assay [5]; 54.3% in assay [6]. In assay [7], the growth was 43.9%.
`CCN(CC)CCNC(=O)c1ccc(NC(C)=O)cc1`: the growth in assay [1] is 106%; in assay [2], 101%; in assay [3], 107%; in assay [4], 101%; in assay [5] it was 105%; in assay [6], 102%. The growth in assay [7] is 108%.
For the compound `COc1cc(C2CC(c3ccc(Nc4ccnc5cc(Cl)ccc45)cc3)=NN2c2ccc(Cl)cc2)cc(OC)c1OC` (stereo not given), the growth in assay [1] is 68.4%; in assay [2], 8.05% (active); in assay [3], 39.4%; in assay [4], 29.4%; in assay [5], 46.6%; in assay [6], 55.4%. In addition, the growth in assay [7] is 30.5%.
Consider `COc1cc(/C=C2\CCCC3=C2N=C2SC=NN2C3c2cc(OC)c(OC)c(OC)c2)cc(OC)c1OC` (stereo not given), for which the growth in assay [1] was 37.9%; in assay [2], -13.2% (active); in assay [3], 18.5%; in assay [4], 27.4%; in assay [5], -23.5% (active); in assay [6], 4.77% (active). Also, the growth in assay [7] is -23.5% (active).
For the compound `CCCCN(CCCC)c1cc(C(=O)CCCCCN)c2ccccc2n1`, the growth is 68.2% in assay [1]; -52.1% (active) in assay [2]; 39.8% in assay [3]; 40% in assay [4]; -95.6% (active) in assay [5]; -31.4% (active) in assay [6]. The growth in assay [7] is -93.3% (active).
For `c1ccc(CSc2nnc3c4c5c(sc4nc(-c4cccnc4)n23)CCCCCC5)cc1`, the growth in assay [1] was 41.1%; in assay [2], 19.1%; in assay [3], 55.3%; in assay [4], 37.6%; in assay [5] it was 29.3%; in assay [6] it was 46.5%. Besides, in assay [7], the growth was 34.4%.
Take `COc1ccc(Nc2nc3ccc(NC(=O)NC4CCCCC4)cc3[nH]c2=O)cc1`: the growth is 87.7% in assay [1]; 105% in assay [2]; 108% in assay [3]; 83% in assay [4]; 102% in assay [5]; 104% in assay [6]. Also, the growth in assay [7] was 87.1%.
On to `CC1CN(Cc2ccccc2)C(=O)NC1=O` (stereo not given), for which the growth in assay [1] was 103%; in assay [2], 110%; in assay [3], 110%; in assay [4] it was 94.8%; in assay [5], 106%; in assay [6], 110%. Moreover, the growth in assay [7] is 113%.
Take `COc1ccc(-c2nsc3c2NC(=O)CC3c2ccc(F)cc2)cc1` (stereo not given): the growth in assay [1] was 28%; in assay [2], -56.1% (active); in assay [3], 21.4%; in assay [4], 22%; in assay [5], 19.5%; in assay [6] it was 56.7%. Besides, the growth in assay [7] was 22.2%.
In the case of `COc1cc(-c2cc(/C=C/C(=O)c3ccc(F)c(F)c3)[nH]n2)cc(OC)c1OC`, the growth is 94.2% in assay [1]; 51.7% in assay [2]; 67.2% in assay [3]; 48.3% in assay [4]; 29.3% in assay [5]; 87.1% in assay [6]. In addition, the growth in assay [7] is 41%.
Consider `O=C1OCC2=C1C(c1ccc(Cl)c(Cl)c1)c1cc3c(cc1N2CCO)OCCO3` (stereo not given), for which the growth in assay [1] is 60.4%; in assay [2], -52.6% (active); in assay [3], 19%; in assay [4], 20.4%; in assay [5], 19.8%; in assay [7], 4.49% (active).
Take `c1ccc([I+]c2ccccc2)cc1`: the growth is 65.5% in assay [1]; 68.9% in assay [2]; 40.8% in assay [3]; 64% in assay [4]; 31% in assay [5]; 41.9% in assay [7].
`COc1ccc2c(c1)N(CCO)C1=C(C(=O)OC1)C2c1ccc(OC)c(OC)c1` (stereo not given): the growth is 64.2% in assay [1]; -25.9% (active) in assay [2]; 17.5% in assay [3]; 27.3% in assay [4]; 26.7% in assay [5]; 18.7% in assay [7].
With `Nc1ccccc1NC(=O)CCCCC(=O)Nc1ccc2c(c1)/C(=C/c1ccc[nH]1)C(=O)N2`, the growth in assay [1] is 33.9%; in assay [2], 68.8%; in assay [3] it was 91.3%; in assay [4], 35%; in assay [5], 82.7%; in assay [7], 15.9%.
With `O=C1OCC2=C1C(c1cccc(Br)c1)c1cc3c(cc1N2CCO)CCC3` (stereo not given), the growth was 15.7% in assay [1]; -40% (active) in assay [2]; 17.5% in assay [3]; 21.4% in assay [4]; 6.12% (active) in assay [5]; -47.5% (active) in assay [7].
Consider `O=[N+]([O-])c1ccc(Oc2cccnc2)c([N+](=O)[O-])c1`, for which the growth was 72.3% in assay [1]; 26.9% in assay [2]; 1.5% (active) in assay [3]; 46.7% in assay [4]; 8.43% (active) in assay [5]; 56.8% in assay [7].
